High-throughput results as filed in PubChem BioAssay.
TWEAK-Fn14 inh: inhibitors of TWEAK-Fn14 interaction signaling; AID 1159606; TWEAK-stimulated Fn14 reporter cells, luciferase luminescence, 8 h; 2% of 360,000 active; inhibition, % at 10 µM; in the data active = inhibition above about 50%
MITF TRPM1 inh: MITF TRPM1 promoter inhibition in SK-MEL-5 cells | SK-MEL-5 TRPM1 promoter luciferase, 24 h | inhibition, % at 12.5 µM | 0.83% of 330,000 active;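 active = mean inhibition across replicates of 60% or more, whatever share of single replicates reaches that level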
LMP1 NFkB inh: Epstein-Barr LMP1 NF-kappaB reporter inhibition. LMP1-induced NF-kappaB luciferase reporter cells, luminescence. inhibition, % at 12.5 µM. 0.69% of 350,000 active; in the data active = inhibition above about 41%
Shn3 3UTR inh: reduces Shn3 3'UTR luciferase signal in osteoblasts; Clone20 osteoblast Shn3 3'UTR firefly luciferase, 24 h; inhibition, % at 12.5 µM; 0.52% of 360,000 active;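 active = mean inhibition of at least 75% with every replicate also reaching 75%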
HIF-2a inh: blocks HIF-2a reporter activity | 786-0 RCC cells HIF-2a reporter, luciferase luminescence, overnight | inhibition, % at 18.8 µM | 0.72% of 360,000 active;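 active = inhibition of the luminescence signal of 40% or more relative to plate controls, in a single-dose primary screen at 18.75 µM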
TROY signal inh: blocks TROY-dependent signaling in reporter cells. Q293 LMP1-TROYcd NF-kB luciferase reporter, 4 h. inhibition, % at 10 µM. 0.98% of 360,000 active;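 active = compounds whose plate-normalised and pattern-corrected inhibition of the luciferase reporter signal at the single screening dose is 50% or more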
Hits are given with their value; – = inactive; · = no result given. Hits are enriched below; roughly 3.4% of the tested compounds scored in any of these assays.

SMILES | TWEAK-Fn14 inh | MITF TRPM1 inh | LMP1 NFkB inh | Shn3 3UTR inh | HIF-2a inh | TROY signal inh
CC(C)(C)OC(=O)CNC(=O)c1nc[nH]c1C(=O)NCc1ccc(CNC(=O)OC(C)(C)C)cc1 | – | – | – | – | – | –
Cc1cc(C)n2c(SC(C)C(=O)NC3(C#N)CCCCC3)nnc2n1 (centres undefined) | 67.4 | – | – | – | – | –
Cc1ccc(NS(=O)(=O)c2ccc(Cl)c(C(=O)Nc3ccccc3-c3nc4ccccc4[nH]3)c2)cc1C | 91 | – | – | – | – | –
CC(C)(C)OC(=O)NCCCCCNC(=O)c1nc[nH]c1C(=O)NCc1ccc(CNC(=O)OC(C)(C)C)cc1 | 95.5 | – | – | 88.9 | – | 64.5
Nc1nc(=S)c2ncn(C3OC(CO)C(O)C3O)c2[nH]1 (centres undefined) | – | – | – | – | – | –
S=C(NNc1ccnc2cc(Cl)ccc12)Nc1ccccc1Cl | 64 | – | – | – | – | 66
Cc1cc(C)n(CC(=O)N/N=C/c2ccc([N+](=O)[O-])s2)n1 | – | – | – | – | – | –
CCOC(=O)C1CCN(c2c(Nc3ccc4c(c3)OCCO4)c(=O)c2=O)CC1 | 80.5 | – | – | – | – | 62.5
Cc1ccccc1Nc1ccc2nonc2c1[N+](=O)[O-] | – | – | – | – | – | –
COc1ccc(NC(=O)Cc2ccccc2)cn1 | – | – | – | – | – | –
COc1ccc(-c2csc3nc(-c4cccnc4)nc(Cl)c23)cc1OC | 53 | – | – | – | – | –
COc1cccc(NC(=O)N2CCC(NC(=O)c3ccco3)CC2)c1 | – | – | – | – | – | –
Cc1nonc1NC(=O)CSc1nc(C23CC4CC(CC(C4)C2)C3)nc2ccccc12 | 66.4 | – | – | – | – | –
CCOC(=O)CCSc1nc(C)c2cc(C)c(C)cc2n1 | 82 | – | – | – | – | ·
COc1ccc(/C=N/Nc2ncnc3sc(C)c(C)c23)cc1 | – | – | – | – | – | –
CCCc1nnc(SCC(=O)Nc2cccc(Cl)c2Cl)o1 | – | – | – | – | – | –
CNC(=O)C1=NCCCc2cc(OC)c(OC)cc21 | – | – | 64 | – | – | –
Cc1ccccc1C1CCCN(C(=O)c2cc(COc3c(F)cccc3F)on2)C1 (centres undefined) | 85 | – | – | – | – | –
CC(C)(C)c1ccc(C(=O)CC(=O)c2cc(Cl)ccc2O)cc1 | – | – | – | – | – | –
Nc1ccn(C2OC(CO)C(O)C2O)c(=O)n1 (centres undefined) | – | · | · | – | – | –
CCCCCCCCn1c2c(c(=N)c3ccccc31)CCC2 | 71 | 90 | – | 91 | – | –
O=C(N/N=C/c1cccc([N+](=O)[O-])c1)c1cccc2cc[nH]c12 | – | – | – | – | – | –
COc1cc(/C=C2/CCc3ccccc3C2=O)cc(OC)c1OC | – | – | – | – | – | –
Cc1ccccc1CNC(=O)CN(c1ccccc1Cl)S(C)(=O)=O | – | – | – | – | – | –
CC(C)CC1OC(C)Cc2[nH][nH]c(=O)c21 (centres undefined) | – | · | · | · | – | –
SMILES | TWEAK-Fn14 inh | MITF TRPM1 inh | LMP1 NFkB inh | Shn3 3UTR inh | HIF-2a inh | TROY signal inh
COCCNC(=O)CCSc1nc(-c2ccc(OC)cc2)cc(C(F)(F)F)n1 | – | – | – | – | – | –
COc1ccc(-c2ccc3c(c2)S(=O)(=O)c2cccc(C(=O)NCc4cc(C)oc4C(F)(F)F)c2C3=O)cc1OC | – | – | 86.1 | – | – | –
O=C(Cc1ccccc1[N+](=O)[O-])NCC1(c2cccc3c2OCO3)OCCO1 | – | – | 45.8 | – | – | –
Cc1ccc2nc(Cl)c(/C=N/Nc3ccc(C(=O)O)cc3)cc2c1 | 51 | – | – | – | – | –
CCc1ccccc1NC(=O)N1CCCc2ccccc21 | 53 | – | – | – | – | 78
COc1ccc(/C=C/C(=O)OCC(=O)NCc2ccco2)cc1OC | – | – | 56 | – | – | –
CCn1nc(C)cc1C(=O)NC1CCCc2c1cnn2-c1ccc(C)c(C)c1 (centres undefined) | – | – | – | – | – | 55.5
Cc1cccc(C(=O)N2CCCCCC2)c1 | – | – | – | – | – | –
CC(C)N(C(=O)c1ccc(Cc2cn(C)c3ccccc23)nc1)C(C)C | – | · | · | – | – | –
CCCCOc1ccc(/C=C/C(=O)OCC(=O)N2CC(=O)Nc3ccccc32)cc1OCC | 68 | – | – | – | – | –
Cc1c(C(=O)NCc2ccc3c(c2)OCO3)oc2ccc(S(=O)(=O)N3CCC(C)CC3)cc12 | 59 | – | – | – | – | –
COc1ccc(-n2c(SCC(=O)Nc3cc(C)on3)nc3c(c2=O)SCC3)cc1 | – | – | 82.6 | – | – | –
CC(C)NC(=O)CSc1nnc2sc3ccccc3n12 | – | – | – | – | – | –
Cc1csc(SCC(=O)c2c(N)n(CC(C)C)c(=O)n(C)c2=O)n1 | 52 | – | – | – | – | –
Cc1cc(C)n(CC(=O)N/N=C/c2cccs2)n1 | 105 | – | – | – | – | –
COc1ccc(-c2nn(-c3ccccc3)cc2/C=N/NC(=O)c2ccc(Br)o2)cc1 | 93.6 | 62.7 | – | – | – | 75.9
COc1ccc(OC(F)(F)F)cc1CC1(C)C(=O)Nc2ccc(-c3ccsc3)cc21 (centres undefined) | – | · | · | – | – | –
CCOC(=O)N1CCC(N2C(=O)c3ccccc3C2Nc2ccc3c(c2)OCCO3)CC1 (centres undefined) | 84.8 | 70.7 | – | – | – | 65.5
Cc1cc(/C=C2/NC(=O)N(c3ccccc3)C2=O)c(C)n1C(C)C | 60 | – | – | – | – | –
C/C(=N\NC(=O)c1ccc(N/N=C(\C)c2ccc(O)cc2)cc1)c1ccc(O)cc1 | – | – | – | – | – | –
COc1ccc(NC(=O)CCCN2C(=O)/C(=C\c3ccco3)SC2=S)cc1 | – | – | – | – | 61 | –
Cc1ccc(S(=O)(=O)CCc2nnc(NC(=O)c3cnccn3)s2)cc1 | – | – | – | – | – | –
COC1=C(N)C(=O)c2nc(-c3nc(C(=O)O)c(C)c(-c4ccc(OC)c(OC)c4O)c3N)ccc2C1=O | · | · | · | 114.2 | · | ·
CCc1ccc2cccc3c2c1N=CN3C | 86 | – | – | – | – | –
CCN(CC(=O)Nc1ccccc1C(F)(F)F)C(=O)CN1C(=O)NC(C)(c2ccc3ccccc3c2)C1=O (centres undefined) | – | – | – | – | – | –
COc1ccc([C@H]2C[C@H](n3cc(C4CC4)nn3)[C@@H](O)CN2CC2CCCCC2)cc1 | – | · | – | – | – | –
Cc1c(Cl)cccc1NC(=S)N=Nc1c(O)n(CN2CCOCC2)c2ccccc12 | 105 | – | – | – | – | –
